From PubChem BioAssay AID435019 (Southern Research Specialized Biocontainment Screening …, 2010)
The whole screen tested about 2,300 compounds, of which about 1,200 (52%) were called active. The rule behind the calls is not given here. The set was probably picked from earlier hits. The list shows a part of the results. Entries with a potency or affinity are not part of this list.

experiment: mammalian cell cytotoxicity, dose response, cytotoxicity control for M. tuberculosis inhibitor project (AID 435019); details: cytotoxicity counter-screen; series mostly up to 40 µM; viability: at the top concentration;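 note: 0% = background wells and 100% = vehicle-treated cells; lower values mean fewer viable cells so more cytotoxicity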

SMILES | viability
Cc1ccc(CN2CC(C(=O)OCc3ccccc3Cl)CC2=O)cc1 (configuration not stated) | 92.4% (inactive)
CCOC(=O)CSc1ncnc2c1sc1nc(N3CCOCC3)c3c(c12)CCCC3 | 83.6% (inactive)
COc1ccc(NC2=C(C(C)=O)C(c3ccc4c(c3)OCO4)C(C(C)=O)C(C)(O)C2)cc1 (configuration not stated) | 94% (inactive)
CCCNC(=O)NC(=O)COc1ccc2oc3ccccc3c2c1 | 94% (inactive)
COc1ccc(-c2cc3n(n2)CCc2nc4ccccc4n2-3)cc1 | 81.9% (inactive)
NNC(=S)Nc1ccccc1Cl | 81.6% (inactive)
CCCCCOC(=O)Nc1nnc(CCCCC)s1 | 96.8% (inactive)
O=C(CSc1nnnn1-c1ccc2c(c1)OCCO2)OC1CCCCC1 | 98.5% (inactive)
C=CCc1c(C)nc2ccc(C(=O)OCC)cc2c1Cl | 85.8% (inactive)
C/C(=N\Nc1nc2c(s1)CCCC2)c1ccccc1 | 93.5% (inactive)
O=C(Nc1nc2c(s1)CCCC2)c1cc(-c2ccc3c(c2)OCO3)nc2ccccc12 | 94.1% (inactive)
COC(=O)c1ccc2c(=O)[nH]c(CSc3nc(C)cs3)nc2c1 | 94.4% (inactive)
C/C(=N\Nc1ccc([N+](=O)[O-])cc1)c1cccc(N)c1 | 96.7% (inactive)
O=C1c2ccccc2S(=O)(=O)c2cc(C(=O)N3CCN(c4c(Cl)cncc4Cl)CC3)ccc21 | 86.1% (inactive)
O=C(/C=C/c1ccc(OCCCF)cc1)Nc1ccnc(-c2ccncc2)n1 | 89.6% (inactive)
CCCCOC1CC(c2ccc(OCc3ccc(OC)cc3)c(OC)c2)N(C)O1 (configuration not stated) | 81.5% (inactive)

SMILES | viability
CO/N=C\CC(=O)Nc1ccc(Oc2ccccc2)cc1 | 63.6% (inactive)
O=C1c2ccccc2C(=O)N1Nc1ccccc1 | 99.7% (inactive)
O=C1C(=O)N(c2ccccc2)c2ccccc21 | 96.8% (inactive)
CC(=O)c1c(N2CCCC2)[nH]c(-c2ccccc2)nc1=S | 96% (inactive)
Cc1ccc(-c2cccc(NC(=O)C3C4C=CC(C4)C3C(=O)O)c2)o1 (configuration not stated) | 88.6% (inactive)
NC(=O)/C(=N\OC(=O)c1ccco1)c1nc(-c2ccc(Br)cc2)cs1 | 86.2% (inactive)
CCOC(=O)C(C)Oc1ccc(NC(=O)C(Cl)(Cl)Cl)cc1 (configuration not stated) | 92.1% (inactive)
CCOC1OC(=O)C(Cl)=C1Nc1ccccc1C (configuration not stated) | 94.2% (inactive)
COc1ccc(-c2ccc(=O)n(Cc3c(F)cccc3Cl)n2)cc1 | 89.1% (inactive)
O=C(c1ccccc1)C1CN(Cc2ccccc2)CCC1(O)c1ccccc1 (configuration not stated) | 81.6% (inactive)
CCCCn1cnc2cc(NCc3cccc(OC)c3O)ccc21 | 91% (inactive)
c1ccc(Cn2nnc3c(N4CCc5ccccc5C4)ncnc32)cc1 | 80.2% (inactive)
Oc1ccc(F)c2cccnc12 | 98.7% (inactive)
CCOC(=O)N1CCN(C(=O)COC(=O)C2CCN(S(=O)(=O)c3c(Cl)cccc3Cl)CC2)CC1 | 97% (inactive)
COc1c(C)cc(C(=O)C2CCCN(Cc3ccccn3)C2)cc1C (configuration not stated) | 90.1% (inactive)
COC(=O)c1cc(Sc2cccc(Cl)c2Cl)ccn1 | 83.8% (inactive)
